For test [1], the target named is Peroxisome proliferator-activated receptor gamma (Homo sapiens) (UniProt P37231). Put plainly: qHTS assay to identify small molecule antagonists of the peroxisome proliferator-activated receptor gamma (PPARg) signaling pathway (AID 743191; calls by dose curve; further: nearly all actives have a fitted effect of over 30% in size; further: potency means the concentration at half of the fitted maximal effect). The procedure, abridged: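 GeneBLAzer PPARg UAS-bla HEK293H cells, 5 h post-plating, exposed to compounds 17 h at 37C. LiveBLAzer B/G FRET substrate added for 1 h at room temperature; beta-lactamase reporter read by fluorescence intensity.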
Chain of Peroxisome proliferator-activated receptor gamma (Homo sapiens) (P37231 whole entry, looked up): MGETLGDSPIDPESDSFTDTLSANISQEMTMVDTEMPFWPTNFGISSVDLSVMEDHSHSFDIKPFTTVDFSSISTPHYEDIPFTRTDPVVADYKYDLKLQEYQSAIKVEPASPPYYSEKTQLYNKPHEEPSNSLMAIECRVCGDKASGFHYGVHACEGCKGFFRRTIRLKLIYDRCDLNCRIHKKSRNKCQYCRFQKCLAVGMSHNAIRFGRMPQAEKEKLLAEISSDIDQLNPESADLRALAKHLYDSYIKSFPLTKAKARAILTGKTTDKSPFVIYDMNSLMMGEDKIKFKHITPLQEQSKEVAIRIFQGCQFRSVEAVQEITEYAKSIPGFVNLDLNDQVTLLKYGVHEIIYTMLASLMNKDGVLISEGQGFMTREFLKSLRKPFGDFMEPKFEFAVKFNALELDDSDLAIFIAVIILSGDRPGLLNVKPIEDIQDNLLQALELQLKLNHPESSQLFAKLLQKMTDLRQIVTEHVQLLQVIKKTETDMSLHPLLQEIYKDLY
A general note: qHTS replaces the single test concentration by a dilution series.

Test [2] in a line: qHTS assay to identify small molecule antagonists of the peroxisome proliferator-activated receptor gamma (PPARg) signaling pathway - cell viability counter screen (AID 743194). Further: nearly all actives have a fitted effect of over 55% in size. The conditions noted are these: Potency: co-treated with 50 nM rosiglitazone. The method, boiled down:
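Cytotoxicity counter screen in PPARg-bla HEK293H cells, same wells as reporter assay. Compounds plus 50 nM rosiglitazone (final) for 17 h at 37 C, then viability read by CellTiter-Glo luminescence.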

The nature of test [3]: qHTS assay for small molecule agonists of the antioxidant response element (ARE) signaling pathway (AID 743202; active means well fitted activation curve with a large enough effect in the signal ratio in the repeat runs, not every such curve was filed as active; the % refers to the signal ratio). The method, boiled down:
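Agonist mode reporter screen: HepG2 cells with ARE-controlled beta-lactamase are incubated with test compounds for 16 h at 37 C, and beta-lactamase activity is measured as fluorescence of cleaved B/G FRET substrate.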

Test [4] in a line: qHTS assay for small molecule agonists of the antioxidant response element (ARE) signaling pathway - cell viability counter screen (AID 743203; calls by dose curve; further: nearly all actives have a fitted effect of over 55% in size; further: potency means the concentration at half of the fitted maximal effect). The method, boiled down:
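CellSensor ARE-bla HepG2 cells, 2,000 per well, rested 5 hrs at 37C/5% CO2, then exposed to compound in DMSO for 16 hrs; viability read as CellTiter-Glo luminescence after 30 min at room temperature, in the reporter wells.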

The nature of test [5]: qHTS assay for small molecule activators of the heat shock response signaling pathway - cell viability counter screen (AID 743209). Further: nearly all actives have a fitted effect of over 50% in size. The procedure, abridged: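 CellSensor HSE-bla HeLa cells, plated overnight at 37 C/5% CO2, were exposed to compounds in DMSO for 5 h at 37 C. Viability was then read in the same wells by CellTiter-Glo luminescence after 30 min at room temperature.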

Test [6] can be described thus: qHTS assay for small molecule activators of the heat shock response signaling pathway (AID 743210; active means well fitted activation curve with a large enough effect in the signal ratio in the repeat runs, with a control signal flat, not every such curve was filed as active; the % refers to the signal ratio;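 further: HeLa cells with beta-lactamase reporter driven by heat shock elements; series mostly up to about 63 µM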). The procedure, abridged: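 Quantitative high-throughput format using an engineered HeLa line in which heat shock response elements drive beta-lactamase; after 5 h with compound, cells received a B/G FRET substrate and fluorescence was read.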
Test [7] is described as follows: qHTS assay to identify small molecule agonists of the peroxisome proliferator-activated receptor delta (PPARd) signaling pathway - cell viability counter screen (AID 743211). Further: nearly all actives have a fitted effect of over 55% in size. The method, boiled down:
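Multiplexed format: after the 2 h room-temperature LiveBLAzer B/G FRET step, CellTiter-Glo was added to the same wells. Luminescence after 30 min gave cell viability; compound exposure was 17 h at 37C.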

For test [8], the target named is Peroxisome proliferator-activated receptor delta (Homo sapiens) (UniProt Q03181). Put plainly: qHTS assay to identify small molecule agonists of the peroxisome proliferator-activated receptor delta (PPARd) signaling pathway (AID 743212; calls by dose curve). The procedure, abridged:
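Quantitative high-throughput agonist screen in a HEK293H beta-lactamase reporter line under UAS control. Compounds in DMSO, at 37 C. Fluorescence read after 2 h with FRET substrate at room temperature.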

Test [9] can be described thus: qHTS assay to identify small molecule antagonists of the peroxisome proliferator-activated receptor delta (PPARd) signaling pathway - cell viability counter screen (AID 743213). Further: nearly all actives have a fitted effect of over 50% in size. The procedure, abridged: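 Luminescence from CellTiter-Glo, added after the bla read and incubated 30 min at room temperature, gives viability of HEK293H PPARd-bla cells exposed to compounds for 17 h at 37 C with 300 nM L165041.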

Test [10] has as its target Peroxisome proliferator-activated receptor delta (Homo sapiens) (UniProt Q03181). Put plainly: qHTS assay to identify small molecule antagonists of the peroxisome proliferator-activated receptor delta (PPARd) signaling pathway (AID 743215; active means well fitted inhibition curve with a large enough effect in the signal ratio in the repeat runs, not every such curve was filed as active; the % refers to the signal ratio;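 further: cells stimulated with agonist L165041 at 300 nM final during compound exposure; series mostly up to about 62 µM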). The procedure, abridged: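 PPARd UAS-bla HEK293H cells were pre-incubated 5 h at 37 C, then given test compounds in DMSO plus agonist L165041 (300 nM final). After 17 h at 37 C, beta-lactamase FRET substrate was added; fluorescence read after 2 h at room temperature.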

A short description of test [11]: qHTS assay to identify small molecule agonists of the farnesoid-X-receptor (FXR) signaling pathway - cell viability counter screen (AID 743218). Further: nearly all actives have a fitted effect of over 45% in size. The procedure, abridged:
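FXR-UAS-bla HEK 293T cells, plated 5 h at 37 C, were exposed to compounds for 16 h at 37 C. CellTiter-Glo was then added to the same wells as the bla readout; luminescence read after 30 min at room temperature.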

A short description of test [12]: qHTS assay to identify small molecule antagonists of the farnesoid-X-receptor (FXR) signaling pathway - cell viability counter screen (AID 743221; active means well fitted cell-killing curve with a large enough effect in the repeat runs, not every such curve was filed as active; further: nearly all actives have a fitted effect of over 50% in size). The method, boiled down: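 CellTiter-Glo, 30 min RT, luminescence; same wells as the LiveBLAzer FRET read. Cells: FXR-UAS-bla HEK 293T. Treatment: compound with chenodeoxycholic acid 50 uM final, 16 h at 37 C.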
In test [13] the target is Vitamin D3 receptor (Homo sapiens) (UniProt P11473). Nature of the test: qHTS assay to identify small molecule agonists of the vitamin D receptor (VDR) signaling pathway (AID 743222; calls by dose curve). The procedure, abridged: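 VDR-bla cells were plated 4 h at 37C/5% CO2, then exposed to compounds in DMSO for 16 h. After LiveBLAzer B/G FRET substrate addition and 2 h at room temperature, beta-lactamase reporter fluorescence was read.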
Chain of Vitamin D3 receptor (Homo sapiens) (P11473 whole entry, looked up): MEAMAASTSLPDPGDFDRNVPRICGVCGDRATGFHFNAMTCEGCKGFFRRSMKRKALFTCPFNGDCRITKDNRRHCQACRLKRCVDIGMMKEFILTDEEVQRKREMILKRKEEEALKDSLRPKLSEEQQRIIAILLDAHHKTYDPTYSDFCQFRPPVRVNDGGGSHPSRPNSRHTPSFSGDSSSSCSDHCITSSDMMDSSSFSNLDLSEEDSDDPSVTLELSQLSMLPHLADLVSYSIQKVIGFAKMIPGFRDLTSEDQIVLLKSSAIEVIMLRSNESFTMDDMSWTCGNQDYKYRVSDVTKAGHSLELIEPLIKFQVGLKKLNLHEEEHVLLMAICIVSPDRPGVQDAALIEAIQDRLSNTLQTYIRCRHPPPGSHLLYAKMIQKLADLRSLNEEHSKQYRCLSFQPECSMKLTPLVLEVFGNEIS

Test [14] deals with Bile acid receptor (Homo sapiens) (UniProt Q96RI1). Put plainly: qHTS assay to identify small molecule agonists of the farnesoid-X-receptor (FXR) signaling pathway (AID 743220; active means well fitted activation curve with a large enough effect in the signal ratio in the repeat runs, not every such curve was filed as active; the % refers to the signal ratio). The method, boiled down:
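Beta-lactamase reporter under UAS control in GeneBLAzer FXR HEK 293T cells (5000/well) measured with LiveBLAzer FRET substrate after 2 h at room temperature. Compound exposure lasted 16 h at 37C.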

Test [15] is described as follows: qHTS assay to identify small molecule that activate the aryl hydrocarbon receptor (AhR) signaling pathway - cell viability counter screen (AID 743086). Further: nearly all actives have a fitted effect of over 45% in size. Further: potency means the concentration at half of the fitted maximal effect. The method, boiled down:
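HepG2-AhR-luc (HG2L7.5c1) cells, 4000/well, treated 24 h at 37 C with compound; viability measured as CellTiter-Fluor fluorescence after 30 min in the same wells as the luciferase read.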

The target of test [16] is Vitamin D3 receptor (Homo sapiens) (UniProt P11473). Put plainly: qHTS assay to identify small molecule antagonists of the vitamin D receptor (VDR) signaling pathway (AID 743223; active means well fitted inhibition curve with a large enough effect in the signal ratio in the repeat runs, not every such curve was filed as active; the % refers to the signal ratio). The method, boiled down: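 After VDR-bla cells are plated and left 4 h at 37C, DMSO-dissolved compounds and 3 nM (final) calcitriol agonist are added. Incubation continues 16 h at 37C; FRET beta-lactamase substrate then develops 2 h at room temperature.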

Test [17] in a line: qHTS assay to identify aromatase inhibitors - cell viability counter screen (AID 743084).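 Further: cells stimulated with testosterone during compound exposure; nearly all actives have a fitted effect of over 55% in size.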
The target of test [18] is Bile acid receptor (Homo sapiens) (UniProt Q96RI1). Nature of the test: qHTS assay to identify small molecule antagonists of the farnesoid-X-receptor (FXR) signaling pathway (AID 743217; active means well fitted inhibition curve with a large enough effect in the signal ratio in the repeat runs, not every such curve was filed as active; the % refers to the signal ratio; further: potency means the concentration at half of the fitted maximal effect). The method, boiled down: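 FXR-UAS-bla HEK 293T cells pre-incubated 5 h at 37 °C, then exposed to compounds with chenodeoxycholic acid (50 uM final) for 16 h at 37 °C. Beta-lactamase reporter read by LiveBLAzer B/G FRET substrate fluorescence after 2 h at room temperature.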
Chain of Bile acid receptor (Homo sapiens) (Q96RI1 whole entry, looked up): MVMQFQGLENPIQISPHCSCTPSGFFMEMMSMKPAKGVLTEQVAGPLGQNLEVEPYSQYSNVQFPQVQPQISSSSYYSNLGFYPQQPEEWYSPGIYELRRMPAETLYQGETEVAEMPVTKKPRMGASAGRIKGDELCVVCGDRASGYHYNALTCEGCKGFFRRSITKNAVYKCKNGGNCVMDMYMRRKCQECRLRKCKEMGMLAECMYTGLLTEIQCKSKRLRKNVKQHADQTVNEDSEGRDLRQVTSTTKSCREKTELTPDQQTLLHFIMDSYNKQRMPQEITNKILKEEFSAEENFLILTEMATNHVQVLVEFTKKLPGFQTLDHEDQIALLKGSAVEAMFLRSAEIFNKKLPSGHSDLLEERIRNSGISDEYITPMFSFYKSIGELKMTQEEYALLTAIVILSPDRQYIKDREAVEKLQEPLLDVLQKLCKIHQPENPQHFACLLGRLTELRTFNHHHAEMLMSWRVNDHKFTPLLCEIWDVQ

The target in test [19] is Peroxisome proliferator-activated receptor gamma (Homo sapiens) (UniProt P37231). Nature of the test: qHTS assay to identify small molecule agonists of the peroxisome proliferator-activated receptor gamma (PPARg) signaling pathway (AID 743094; active means well fitted activation curve with a large enough effect in the signal ratio in the repeat runs, not every such curve was filed as active; the % refers to the signal ratio). The method, boiled down:
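GeneBLAzer PPARg UAS-bla HEK293H cells carrying a stably integrated beta-lactamase reporter were pre-incubated 5 h at 37C, then exposed to compounds in DMSO for 17 h at 37C; LiveBLAzer B/G FRET substrate was added for 1 h at room temperature and fluorescence read.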

These results are taken from PubChem BioAssay (Tox21).

Records with an inconclusive call do not appear. Calls of active or inactive are those of the source. Unless noted, the call rests on the fitted dose curve; in most records, active means well fitted curve in the direction sought with a large enough effect in the repeat runs; inconclusive means weak or mixed curves; inactive means no such curve, though single readings can be large; an effect the other way counts as inactive or inconclusive.

Chain of Peroxisome proliferator-activated receptor delta (Homo sapiens) (Q03181 whole entry, looked up): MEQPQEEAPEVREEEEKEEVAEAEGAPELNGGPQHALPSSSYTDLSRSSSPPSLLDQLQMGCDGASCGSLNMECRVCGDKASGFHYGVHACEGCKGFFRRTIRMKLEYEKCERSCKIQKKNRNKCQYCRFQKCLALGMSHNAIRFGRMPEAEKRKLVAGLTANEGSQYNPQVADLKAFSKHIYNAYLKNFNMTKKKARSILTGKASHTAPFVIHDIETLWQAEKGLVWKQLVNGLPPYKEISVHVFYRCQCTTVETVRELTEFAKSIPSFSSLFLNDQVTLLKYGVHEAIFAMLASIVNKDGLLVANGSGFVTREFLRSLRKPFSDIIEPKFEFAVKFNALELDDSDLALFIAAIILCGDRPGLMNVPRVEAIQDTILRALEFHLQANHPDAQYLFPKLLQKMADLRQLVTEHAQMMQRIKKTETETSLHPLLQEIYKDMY

As to `CCC(=O)O[C@@H]1C=C2CCC3C(CCC4(C)C3CC[C@@H]4OC(=O)CC)C2CC1` (some centres not stated), the Potency entry in test [1], in test [2], in test [3], in [4], in test [5] and in [6] was “inactive” each time. In addition, the Potency entry in test [7], in [9], in test [10], in [11] and in test [12] was “inactive” in each case. For the same compound, the call in test [8] and in test [13] was inactive.
As for `CCOC(C(=O)OCCN(C)C)(c1ccccc1)c1ccccc1`, the Potency entry in [1], in test [2], in test [3], in [4], in [5] and in test [6] was “inactive” each time. Further, the Potency result in [7], in test [9] and in test [11] was “inactive” throughout. Further, the compound was called inactive in test [14] and in test [13].
Regarding `O=C(N/N=C/c1ccc([N+](=O)[O-])o1)c1cc([N+](=O)[O-])cc([N+](=O)[O-])c1O`, the Potency in test [15] is 29.8 µM (active). Also, the Potency result in [1], in [2], in [4], in [5], in test [6] and in test [9] was “inactive” throughout. Further, the Potency entry in test [10], in test [11], in test [12] and in [16] was “inactive” throughout. Besides, the compound was classed as inactive in test [8], in [14] and in test [13].
For `c1ccc2c(c1)-c1cccc3cccc-2c13`, the Potency entry in test [17], in test [15], in test [2], in test [4], in test [5] and in [6] was “inactive” in each case. Moreover, the Potency result in [9], in test [11] and in test [12] was “inactive” each time. The result in test [13] was inactive.
`O=P(OCC(Br)CBr)(OCC(Br)CBr)OCC(Br)CBr` (configuration not stated): the Potency result in [17], in test [5] and in [12] was “inactive” throughout. Besides, the Potency is 44.2 µM (active) in test [1], 36.6 µM (active) in test [4] and 46.5 µM (active) in test [18]. Besides, the call in test [8] and in test [14] was inactive.
As to `Cc1nc2ccccc2c(=O)n1-c1ccccc1Cl`, the Potency result in [1], in [2], in test [4], in [6], in test [7] and in test [9] was “inactive” each time. The Potency entry in [11] and in test [12] was “inactive” throughout. Also, in test [13], the result was inactive.
With `Cc1ccccc1`, the Potency result in [17], in [19], in test [1], in test [2], in test [3] and in test [4] was “inactive” in each case. For the same compound, the Potency entry in test [5], in test [6], in test [9], in test [10], in test [11] and in test [12] was “inactive” throughout. Further, the Potency entry in [16] is “inactive”. In addition, the compound was called inactive in test [8] and in [13].
Take `O=C(O)c1cc(I)cc(I)c1I`: the Potency entry in [17], in test [15], in [2], in test [4], in test [5] and in test [6] was “inactive” in each case. The Potency entry in [7], in [9], in test [10], in test [11] and in [12] was “inactive” in each case. Besides, the compound was classed as inactive in test [8], in [14] and in test [13].
In the case of `CC(CC(C(N)=O)(c1ccccc1)c1ccccc1)N(C)C` (configuration not stated), the Potency entry in [1], in test [2], in [4], in test [5], in test [6] and in test [7] was “inactive” in each case. For the same compound, the Potency result in [9], in [10], in test [11], in test [12] and in test [16] was “inactive” each time. Further, the compound was called inactive in test [8] and in test [13].
